Pf growth 96h: P. falciparum growth inhibition at 96 hour, primary screen for plastid delayed-death inhibitors; Potency, µM (series often up to 28.7 µM), without a hit: top-dose activity change, negative = inhibition, usual class: inhibitors; P. falciparum luciferase reporter growth, 96 h; hit rate 6.9% among 320,000; also: potency is read from the fitted curve at half-maximal effect
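Erythrocytes infected with luciferase-expressing P. falciparum were dispensed at 2% hematocrit and 0.05% parasitemia (final), then incubated with compounds 96 hours at 37 C in 5% CO2. Luminescence after detection reagent addition reported growth.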
FBPA Giardia inh: Giardia lamblia aldolase inhibition; Potency, µM (titrated, usually from 59.6 µM), for inactives: top-dose activity, negative = inhibition, actives largely listed as inhibitors; hit rate 0.71% among 290,000; purified Giardia FBPA; also: potency is read from the fitted curve at half-maximal effect; nearly all actives have a fitted effect of over 55% in size
Target sequence (A8B2U2 whole entry, looked up): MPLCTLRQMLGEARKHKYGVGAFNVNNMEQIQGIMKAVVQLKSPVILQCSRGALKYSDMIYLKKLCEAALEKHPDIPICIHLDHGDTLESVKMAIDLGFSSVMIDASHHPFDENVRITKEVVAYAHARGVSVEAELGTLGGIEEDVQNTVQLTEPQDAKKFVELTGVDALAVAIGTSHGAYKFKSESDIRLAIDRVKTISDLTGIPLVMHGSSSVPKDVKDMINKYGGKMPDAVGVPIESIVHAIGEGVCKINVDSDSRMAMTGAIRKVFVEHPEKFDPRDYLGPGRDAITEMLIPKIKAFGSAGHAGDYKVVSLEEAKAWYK
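Giardia FBPA (40 nM reagent) was preincubated 10 min at RT with compound (up to 57.5 uM final), then substrate plus GAPDH/TPI/NAD/arsenate coupling system with diaphorase/resazurin was added; resorufin fluorescence (525/598 nm) was read after 20 min.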
HCMV antiviral: inhibitors of human cytomegalovirus. HFF cells, HCMV-luciferase reporter, 72 h; stronger effect = lower value. activity change, negative = inhibition, % at 57.5 µM. hit rate 4.5% among 410,000; in the data active = activity change below about -60%; inconclusive = no clear call, values can overlap the other calls; inactive = above about -39%
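Cell-based, HFFs, 1000 cells/well, 16 h 37C; cpds in DMSO + HCMV-luc, MOI 1 PFU/cell; 72 h 37C; OneGlo luminescence after 5 min RT; norm. to buffer vs Salinomycin 10uM.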
Sm TGR block: blocks Schistosoma mansoni thioredoxin glutathione reductase | Q962Y6 | purified TGR, DTNB reduction, TNB absorbance 405 nm | Potency, µM (titrated, usually from 114 µM), inactives show top-dose activity change, negative = inhibition, usual class: inhibitors | hit rate 3% among 360,000; also: potency is read from the fitted curve at half-maximal effect; nearly all actives have a fitted effect of over 60% in size
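TGR 20 nM + NADPH 100 uM (dispensed conc.), cpd preinc 15 min RT; start with NADPH (500 uM addition) then DTNB (15 mM addition). Kinetic TNB absorbance, 405 nm filter. Four-parameter Hill fit across titration.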
Pf growth 48h: inhibits P. falciparum growth in the first generation, 48 h. P. falciparum luciferase growth in erythrocytes, 48 h. Potency, µM (series often up to 28.7 µM), for inactives: at the top dose activity change, negative = inhibition, most hits filed as inhibitors. hit rate 5.9% among 310,000. AID 504832; also: potency is read from the fitted curve at half-maximal effect
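Luminescence readout; reporter = integrated firefly luciferase in P. falciparum. RBC culture at 2% hematocrit, 0.1% parasitemia final, 37 C/5% CO2; decreased signal taken as growth inhibition.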
The depositor's hits bear a star; ? = inconclusive; nt = no result shown; + = active, no number; ! = not confirmed by another sample; [ ] = remark or other dose. Compounds with a hit are over-represented: about 14% of the library has one in this group of screens. Unless noted, calls follow the shape of the dose curve; as a rule, active = well fitted curve in the direction sought with a large enough effect; inconclusive = small, poorly fitted or top-dose-only effect, or another doubt; inactive = no such curve, though single readings can be large; an effect the other way counts as inactive or inconclusive. % is scaled to controls: 0 for no effect and ±100 for the full control effect.

SMILES	Pf growth 96h	FBPA Giardia inh	HCMV antiviral	Sm TGR block	Pf growth 48h
CCn1c(SCC(=O)N/N=C/c2ccc(C)o2)nnc1-c1ccc(C(C)(C)C)cc1	?	-5%	-11	-6%	-10%
O=C(C1=C[C@H](c2csc3ccccc23)C[C@H](OCc2ccc(CO)cc2)O1)N1CCN(Cc2ccccc2)CC1	9.3µM*	-17%	?	14µM*	?
O=C(CSc1nccc(-c2cccs2)n1)Nc1ccccc1	-41%	-1%	-34	-9%	-91%
O=C(CSc1nc2c([nH]c3ccccc32)c(=O)n1-c1ccccc1)Nc1cccc(C(F)(F)F)c1	nt	nt	?	-6%	nt
O=C(O)C1C2C=CC(O2)C1C(=O)Nc1ccc(S(=O)(=O)Nc2ccccc2)cc1 (stereo not given)	15%	24%	-23	6.3µM*	7%
COc1ccc(CCNC(=S)Nc2ccc(OC)cc2)cc1	-21%	3%	-66*	-19%	-19%
O=C(CN1C(=O)NC(c2ccccc2)(c2ccccc2)C1=O)N1CCN(c2ccc(F)cc2)CC1	?	nt	-15	1%	12µM*
CS(=O)(=O)c1nc(S(=O)(=O)c2ccc(Cl)cc2)c(NCCCN2CCCC2=O)s1	-5%	nt	?	?	-9%
Cc1cccn2c(=O)c3cc(C(=O)NCc4ccco4)c(=N)n(CCOCCO)c3nc12	?	-9%	nt	-2%	1.5µM*
COC(=O)[C@@H]1C[C@H]1[C@@H](NS(=O)(=O)c1ccc(-c2ccccc2)cc1)c1ccccc1	nt	-11%	nt	nt	nt
O=c1oc2ccc3ccccc3c2cc1-c1nnc(Nc2cccc(F)c2)s1	nt	nt	?	4%	nt
Cc1ccc2c(c1)cc1c(=O)n(CC(=O)NC3CCCCC3)nc(C)n12	nt	nt	-23	-4%	nt
S=c1[nH]nc(COc2ccc3ccccc3c2)o1	9.3µM*	10%	-6	-20%	45%
COc1ccc(CN2CCN(Cc3cccc(Oc4ccccc4)c3)CC2)c(OC)c1OC	-7%	?	-8	15%	-30%
CC1=C(C(=O)OCCC(C)C)C(c2ccc3c(c2)OCO3)NC(=O)N1 (stereo not given)	?	4%	-28	2%	-14%
CC(C)Cc1nc(N2CCN(C(=O)c3ccccc3)CC2)c(C#N)c2c1CCC2	?	5%	?	-9%	?
Cc1ccc(NC(=O)C2CCN(S(=O)(=O)c3ccc4c(c3)CCCC(=O)N4)CC2)c(Br)c1	-21%	nt	+!	-2%	-13%
Cc1n[nH]c(C)c1S(=O)(=O)N1CCCC(C(=O)Nc2ccc(Cl)cc2)C1 (stereo not given)	nt	nt	?	5%	nt
COc1ccc(-c2nn(-c3ccccc3)cc2/C=N/NS(=O)(=O)c2ccccc2)cc1	12µM*	-5%	90	-10%	?
COc1ccc(S(=O)(=O)N2CCOCC2)cc1NC(=O)CCCOc1ccc(C(C)=O)cc1	nt	nt	79	nt	nt
CCN1CCN(Cc2ccc(C(=O)Nc3ccc(C)c(NCc4cnc(NC(=O)OC)cn4)c3)cc2C(F)(F)F)CC1	0.37µM*	-9%	21	-20%	?
CN(c1ccc(C(=O)O)cc1)S(=O)(=O)c1ccccc1	9.3µM*	26%	17	1%	27%
COc1cccc(-c2ncc3ccccc3c2COC(=O)c2ccc(F)cc2)c1	?	nt	-12	-10%	?
COc1cccc(-c2noc(CCCC(=O)NCc3ccco3)n2)c1	nt	nt	39	45µM*	nt
O=C(CN1C=NS(=O)(=O)c2ccccc21)Nc1ccc(F)cc1	nt	nt	-1	8%	nt
SMILES	Pf growth 96h	FBPA Giardia inh	HCMV antiviral	Sm TGR block	Pf growth 48h
Cc1cc(OC(=O)c2ccco2)c2c3c(c(=O)oc2c1)CCCC3	3.7µM*	5%	-67*	7%	nt
COc1ccc(OC)c(-c2ccc(C(=O)O)o2)c1	nt	23%[89.2 µM]	nt	nt	nt
CC(=O)c1sc(NS(=O)(=O)c2ccc(C)cc2)nc1C	-10%	27%	-18	-1%	14%
O=C(NCCCN1CCN(c2cccc(Cl)c2)CC1)c1nc(-c2ccncc2)no1	5%	6%	-16	-9%	6.6µM*
Cc1c(OC(=O)N(C)C)ccc2c1O/C(=C\c1ccco1)C2=O	34%	7%	50	11µM*	33%
CC1CN(S(=O)(=O)c2cccc(C(=O)Nc3ccccc3N3CCOCC3)c2)CC(C)O1 (stereo not given)	?	nt	?	2%	13µM*
CC(=O)NNS(=O)(=O)c1ccc(-c2cc(C(F)(F)F)n(C)n2)s1	-14%	-2%	8	12%	1%
COn1c(SCc2cccc(Cl)c2)nc2ccccc2c1=O	10µM*	1%	?	-14%	?
CCC(C)[C@H]1CN=C(N)N1CCc1cc(C(F)(F)F)cc(C(F)(F)F)c1 (stereo not given in full)	2.1µM*	5%	-5	-4%	4.7µM*
Cc1cccc(-c2noc(CCCC(=O)NC3CCCCC3)n2)c1	12%	19%	-3	13%	-2%
C[n+]1ccccc1/C=C/c1ccc(F)c(F)c1	0%	-5%	?	-11%	?
CCS(=O)(=O)c1ncc(Cl)c(C(=O)N(Cc2ccccc2)Cc2ccco2)n1	nt	nt	-99*	8.9µM*	nt
CN1CCN(c2ccc(S(=O)(=O)C(F)(F)F)cc2[N+](=O)[O-])CC1	?	2%	13	-1%	16%
O=C1CCCN1c1ccc(S(=O)(=O)Nc2ccc3c(c2)OCCO3)cc1	14%	10%	-81*	3%	?
CCOc1nc(C)cc(C)c1S(=O)(=O)c1cccc(C)c1	0%	-12%	nt	nt	-25%
CN1C[C@H](C(=O)N[C@]2(C)O[C@@]3(O)[C@@H]4CCCN4C(=O)[C@H](Cc4ccccc4)N3C2=O)C=C2c3cccc4[nH]cc(c34)C[C@H]21	0.3µM*	nt	nt	nt	0.3µM*
Cc1ncc(CN2CCCC(C(=O)Nc3ccc(-c4ccco4)cc3)C2)cn1 (stereo not given)	-27%	nt	-31	45µM*	-18%
CCOC(=O)c1c(NC(=O)c2cccs2)sc(CC)c1-c1cccs1	10µM*	3%	-34	-1%	nt
Cn1c(=O)c2c(-c3ccccc3)n(-c3cc(Cl)c([N+](=O)[O-])cc3O)cc2n(C)c1=O	nt	nt	39	nt	nt
Cc1cccc(NC(=O)c2cc(S(=O)(=O)NCCc3ccccc3)ccc2F)c1C	nt	nt	?	3%	nt
CS(=O)(=O)c1ccc(CNC(=O)[C@@H]2C[C@H]2[C@@H](NP(=O)(c2ccccc2)c2ccccc2)c2ccccc2)cc1	nt	8%	nt	nt	nt
Fc1cccc(Cl)c1-c1nnc2ccc3ccccc3n12	-53%[5.75 µM]	?	-84*	-11%	2%
COc1oc(C(=O)NC2CCCCC2)c(-c2ccc(Cl)cc2)c1S(=O)(=O)c1ccccc1	nt	nt	-64*	nt	nt
C=CCNC(=O)/C(C#N)=C/c1c(N2CCN(c3cccc(Cl)c3)CC2)nc2c(C)cccn2c1=O	?	7%	-9	0%	8.3µM*

Source: PubChem (National Center for Advancing Translational Sciences (NCATS))
